From PubChem
Only some compounds are listed: those with a hit (about 1.6% of all), similar ones and a draw of the others.
KCNQ2 pot: potentiators of rat KCNQ2 potassium channel | CHO-K1 KCNQ2, FluxOR thallium flux fluorescence; hits give high values | B-score at 10 µM | AID 2239, 2010 | 310,000 tested, 0.54% active;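 active = fluorescence ratio B-score at least 3 SD of library B-scores, with initial fluorescence B-score within 3 of them, cut at about 5.3 in these data; same plate scores as AID 2156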;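 note: B-score of peak minus minimum over baseline fluorescence ratio after K+ and Tl+ stimulus; positive B-score means potentiation of KCNQ2 with more thallium influx and brighter signal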
Target sequence (O88943 whole entry, looked up): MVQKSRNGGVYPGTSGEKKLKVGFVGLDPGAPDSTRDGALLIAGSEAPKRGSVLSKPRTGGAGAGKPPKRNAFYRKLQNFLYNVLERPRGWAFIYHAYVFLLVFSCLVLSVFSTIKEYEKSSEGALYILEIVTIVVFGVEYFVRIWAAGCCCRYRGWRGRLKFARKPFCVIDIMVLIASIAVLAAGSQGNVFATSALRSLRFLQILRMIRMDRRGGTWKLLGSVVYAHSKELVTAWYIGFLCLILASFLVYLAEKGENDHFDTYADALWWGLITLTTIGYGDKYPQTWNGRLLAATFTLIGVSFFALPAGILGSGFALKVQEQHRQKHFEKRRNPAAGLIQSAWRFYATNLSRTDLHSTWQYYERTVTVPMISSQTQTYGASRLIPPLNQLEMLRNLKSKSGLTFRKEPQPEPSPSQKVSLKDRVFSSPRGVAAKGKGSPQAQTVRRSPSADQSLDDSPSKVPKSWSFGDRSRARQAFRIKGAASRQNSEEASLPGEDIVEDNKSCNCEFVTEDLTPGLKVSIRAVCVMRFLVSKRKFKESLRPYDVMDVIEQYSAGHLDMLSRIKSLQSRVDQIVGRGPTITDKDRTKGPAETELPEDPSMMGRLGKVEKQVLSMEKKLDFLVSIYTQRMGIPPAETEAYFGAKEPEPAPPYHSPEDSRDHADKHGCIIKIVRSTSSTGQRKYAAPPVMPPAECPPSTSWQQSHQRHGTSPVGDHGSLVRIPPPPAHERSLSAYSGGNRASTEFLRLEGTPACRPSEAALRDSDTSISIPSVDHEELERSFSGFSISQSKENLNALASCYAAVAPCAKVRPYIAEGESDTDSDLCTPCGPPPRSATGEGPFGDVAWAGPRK
KCNQ2 inh: rat KCNQ2 potassium channel inhibitors, primary screen, cell-based, CHO-K1, FluxOR thallium flux, B-score. Potassium voltage-gated channel subfamily KQT member 2 (Rattus norvegicus), O88943. 20 min; hits give low values. B-score at 10 µM. 310,000 tested, 1.1% active;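 active = fluorescence ratio B-score at most minus 3 library SDs, with starting brightness B-score within 2 library SDs, cut at about -5.5 in these data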
Kir21 confirm: mouse Kir2.1 channel blockers, retest, confirmation, cell-based, FluxOR thallium flux, duplicate | shares compounds with KCNQ2 pot | Kir2.1-expressing cells, FluxOR thallium flux fluorescence; hits give low values | Tl flux remaining, % of negative control (hits give low values), % at 10 µM | 2,300 tested, 41% active | AID 2032, 2009;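 active = Primary-screen hit whose thallium flux fell at least 3 control SD below untreated wells in both duplicates, with normal baseline fluorescence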
HEK293 ctr: alters thallium flux in parental HEK293 cells, Kir2.1 counter-screen; FluxOR signal as % of negative control (100 = no effect), % at 10 µM; FluxOR thallium flux fluorescence; 0% = unstimulated blank wells; 2,300 tested, 19% active; shares compounds with KCNQ2 pot;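 active = dye signal at least 3 control SD above or below untreated wells in both duplicates, raw fluorescence within 3, either direction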;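 note: percent is based on the flux ratio of peak minus minimum fluorescence over baseline F0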
CHO-K1 ctr: nonspecific thallium flux increase in parental CHO-K1, confirmation, counter-screen for KCNQ2 potentiator project, cell-based, FluxOR thallium flux, duplicate; shares compounds with KCNQ2 pot; parental CHO-K1 cells, FluxOR thallium flux fluorescence; zero = vehicle mean+3SD, 100% = vehicle-minus-blank window; activity increase over 3SD of controls, % at 10 µM; 1,200 tested, 43% active; AID 2282, 2010;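 active = signal rise of at least 3 SD above the untreated control mean, in both duplicate wells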;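 note: counter screen of KCNQ2 potentiator hits so any rise reflects channel-independent effects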
KCNQ1 pot spec: human KCNQ1 channel potentiation off-target, confirmation, selectivity assay for KCNQ2 potentiator project, cell-based, CHO, FluxOR thallium flux; activation over 3SD threshold, % at 10 µM; 1,200 tested, 28% active; CHO KCNQ1 stable, FluxOR thallium flux fluorescence; beyond 3SD, as % of vehicle-control signal; shares compounds with KCNQ2 pot; AID 2283, 2010;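 active = fluorescence ratio rise of at least 3 SD of vehicle wells above their mean, in both replicate wells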
KCNQ2 pot conf: rat KCNQ2 channel potentiators, confirmation, cell-based, CHO, FluxOR thallium flux, duplicate | shares compounds with KCNQ2 pot | CHO-KCNQ2 cells, FluxOR thallium flux fluorescence | potentiation, less the hit threshold, % at 10 µM | 1,200 tested, 68% active;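 active = fluorescence ratio rising 3 SD or more over the vehicle control mean in both replicates, plus primary screen hit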;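 note: peak minus minimum thallium fluorescence divided by baseline after K/Tl stimulus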
Kir21 spec: mouse Kir2.1 channel activation off-target, confirmation, selectivity assay for KCNQ2 potentiator project, cell-based, HEK293, FluxOR thallium flux; shares compounds with KCNQ2 pot; HEK293 Kir2.1, FluxOR thallium flux fluorescence; activity over 3SD threshold, % at 10 µM; 1,200 tested, 2% active;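 active = fluorescence ratio rise of at least 3 SD above the vehicle-control mean, seen in both replicates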
KCNQ2 W236L pot: potentiators of retigabine-insensitive KCNQ2 W236L, mechanism study for KCNQ2 potentiator project, cell-based, rat KCNQ2 W236L, CHO, automated patch clamp; shares compounds with KCNQ2 pot; automated patch clamp current; current increase over 3SD of negative controls (%), hits give high values, % at 25 µM; 940 tested, 10% active; AID 2558, 2010;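 active = current increase at least 3 SD of the untreated controls above them in both duplicate recordings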
Hits are given with their value; n = inactive; x = no result given.

SMILES	KCNQ2 pot	KCNQ2 inh	Kir21 confirm	HEK293 ctr	others
Cn1c(NCc2c(O)ccc3ccccc23)nc2ccccc21	x	n	x	x
CCC(CC)NC(=O)c1oc2ccccc2c1COc1ccccc1	x	n	x	x
CN(C)C(=O)c1ccccc1Sc1ccc(Cl)cc1Cl	x	n	x	x
CCCCCCCCCn1c2c(c(=N)c3c1CCC3)CCC2	n	-6.1	10%	n
COc1ccc(C2CC(c3cccs3)=NN2S(C)(=O)=O)cc1 (stereo unspecified)	n	n	x	x
COC(=O)c1cc(CSC(=N)N)ccc1OCCC(C)C	n	n	29.0%	n
O=C(Cc1ccc(Cl)c(Cl)c1)NC1CCCCCC1	7.2	n	n	n	CHO-K1 ctr=n;KCNQ1 pot spec=0.5;KCNQ2 pot conf=0.8;Kir21 spec=n;KCNQ2 W236L pot=n
O=c1cc(-c2ccccc2)cc(-c2ccccc2)n1O	6.64	n	n	333.5%	CHO-K1 ctr=n;KCNQ1 pot spec=96.6;KCNQ2 pot conf=13.5;Kir21 spec=n;KCNQ2 W236L pot=n
CN1CCN(C2=Cc3ccccc3Sc3cc(F)ccc32)CC1	x	n	57%	n
Fc1ccc(C2CCNCC2COc2ccc3c(c2)OCO3)cc1 (stereo unspecified)	n	-6.2	48%	n
COc1ccc(C(=O)NC(=S)Nc2ccc(S(N)(=O)=O)cc2)cc1	n	n	x	x
COC(=O)c1sc(NC(=S)NC(=O)c2ccccc2C)nc1C	12.2	n	n	302.0%	CHO-K1 ctr=n;KCNQ1 pot spec=32.6;KCNQ2 pot conf=46.6;Kir21 spec=n;KCNQ2 W236L pot=n
COC(=O)C[C@H]1c2cc(F)cc(F)c2S(=O)(=O)N1C1CCN(Cc2ccccc2)CC1	n	n	x	x
Cc1cccc(N2CCN(C(=O)c3ccc4c(c3)CCN4S(C)(=O)=O)CC2)c1C	n	n	x	x
CCOc1ccccc1NC(=O)c1nc(S(=O)(=O)Cc2ccccc2)ncc1Cl	n	n	x	x
CCN(CC)CC(O)COC(c1ccccc1)c1ccccc1 (stereo unspecified)	n	n	x	x
Cc1ccc(-c2cccc(C(=O)NCc3ccccc3)n2)c2ccccc12	x	n	x	x
CCN(CC)CCN1C(=O)/C(=C\c2ccc(Cl)c([N+](=O)[O-])c2)SC1=Nc1ccc(OC)cc1	x	n	x	x
NC(Cc1ccc(Oc2ccc(O)cc2)cc1)C(=O)O (stereo unspecified)	n	n	x	x
O=[N+]([O-])c1cc(S(=O)(=O)N2CCCCC2)ccc1NCCCN1CCOCC1	n	n	x	x
CC(C)n1c(O)c(N=Nc2ccc(Cl)c(C(=O)O)c2)c2ccccc21	7.5	n	n	n	CHO-K1 ctr=78;KCNQ1 pot spec=29;KCNQ2 pot conf=23;Kir21 spec=n;KCNQ2 W236L pot=50%
Cc1ccc(C(=O)Nc2cccc3ccccc23)cc1	n	n	x	x
COc1ccc(OC)c(C(C)NC(=O)Nc2ccccc2)c1 (stereo unspecified)	9.6	n	x	x	CHO-K1 ctr=n;KCNQ1 pot spec=n;KCNQ2 pot conf=33;Kir21 spec=n;KCNQ2 W236L pot=n
C[C@H]1[C@H](C)CC[C@]2(C(=O)O)CC[C@]3(C)C(=CC[C@@H]4[C@@]5(C)C[C@@H](O)[C@H](O)C(C)(C)[C@@H]5CC[C@]43C)[C@H]12	n	n	x	x
COc1ccc(-c2oc3ccccc3c(=O)c2OC(C)=O)cc1	6.7	n	n	310.5%	CHO-K1 ctr=88.8;KCNQ1 pot spec=n;KCNQ2 pot conf=19.3;Kir21 spec=n;KCNQ2 W236L pot=n
SMILES	KCNQ2 pot	KCNQ2 inh	Kir21 confirm	HEK293 ctr	others
CC1CCCCN1C(=O)COC(=O)C1CCN(S(=O)(=O)c2ccc3c(c2)OCCO3)CC1 (stereo unspecified)	n	n	x	x
COCCNC(=O)/C(C#N)=C/c1cccc(/C=C(\C#N)C(=O)NCCOC)c1	9.31	n	n	n	CHO-K1 ctr=n;KCNQ1 pot spec=2.5;KCNQ2 pot conf=1.3;Kir21 spec=n;KCNQ2 W236L pot=9.2%
Cc1cc(C)n(CC(=O)NC2CCCN(Cc3ccc(Cl)cc3)C2)n1 (stereo unspecified)	n	n	x	x
NC(=O)c1cccc(N=Cc2cc(Cl)cc(Cl)c2O)c1	13.2	n	n	n	CHO-K1 ctr=4.4;KCNQ1 pot spec=30.6;KCNQ2 pot conf=22.0;Kir21 spec=n;KCNQ2 W236L pot=n
CCCCCOc1ccc(CSC(=N)N)cc1[N+](=O)[O-]	x	n	29%	n
CN(C)Cc1cc2ccccc2c2c1COC2	x	n	x	x
CCOC(=O)C(=Cc1cc(=O)c(OC)co1)C(=O)OCC	n	n	n	n
CC(NC(=O)NC12CC3CC(CC(C3)C1)C2)c1ccc2c(c1)OCO2 (stereo unspecified)	15	n	n	n	CHO-K1 ctr=28;KCNQ1 pot spec=n;KCNQ2 pot conf=56;Kir21 spec=n;KCNQ2 W236L pot=n
O=[N+]([O-])c1c(NCCCO)cc(Sc2nc3ccccc3s2)c2nonc12	x	n	x	x
COc1ccc(CCNC(=O)C(=O)N2CCCCC2)cc1OC	n	n	x	x
CC(C)Cn1cc(C(=O)N2CCOCC2)c2c3ccccc3n(C)c2c1=O	x	n	x	x
CC(Sc1nnc(CC(=O)Nc2ccccc2F)n1C)C(=O)Nc1nccs1 (stereo unspecified)	n	n	x	x
CCN(CC)CC(=O)N1c2ccccc2Sc2ccccc21	n	n	x	x
CSc1ccccc1OCc1cc(C(=O)N(C)C2CCCc3ccccc32)no1 (stereo unspecified)	x	n	x	x
CCOc1cc(CNCc2ccncc2)cc(Br)c1OCc1ccc(F)cc1	x	n	n	n
CCOc1ccc(NC(=O)c2ccc(Cl)c(NC(=O)c3ccco3)c2)cc1	x	n	x	x
Cc1ccc(S(=O)(=O)/N=C(\Sc2ccccc2)c2ccccc2)cc1	x	n	x	x
O=C(COC(=O)C1CCN(c2ccc(C(F)(F)F)cn2)CC1)NCCc1ccccc1	n	n	x	x
CCOc1ccc(S(=O)(=O)N(CC)CC(=O)NCc2cccnc2)cc1C	x	n	x	x
O=C(CCNS(=O)(=O)c1ccc(Br)s1)NCc1ccc(F)cc1	n	n	x	x
CSc1cccc(NC(=O)CN(C)S(=O)(=O)c2cnc[nH]2)c1	n	n	x	x
CCN(Cc1ccccc1)CC(O)COC(c1ccc(OC)cc1)c1ccc(OC)cc1 (stereo unspecified)	x	n	66%	n
COc1ccc(CC(=O)Nc2ccccc2N2CCCC2)cc1	n	n	62.0%	n
